Where “and” joins values, the source holds several entries; their conditions need not be identical. Equal entries are not always repeated. Results filed as inconclusive are left out. More than one record can exist for a structure, and the calls need not agree. Calls of active or inactive are those of the source. Unless noted, calls follow the shape of the dose curve; as a rule, active = well fitted curve in the direction sought with a large enough effect; inconclusive = small, poorly fitted or top-dose-only effect, or another doubt; inactive = no such curve, though single readings can be large; an effect the other way counts as inactive or inconclusive.

Test system in one assay: not listed separately
The assay can be described thus: Primary qHTS to identify inhibitors of SARS-CoV-2 cell entry (AID 1645846; calls by dose curve; also: nearly all actives have a fitted effect of over 45% in size; also: potency is read from the fitted curve at half-maximal effect). The settings on record: SARS-CoV-2 pseudovirus cell entry assay, luminescence; activity change, negative = inhibition: at 57.1 µM (top of the series) unless noted; series mostly up to 57.1 µM. A digest of the protocol: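 HEK293-ACE2 (Expi293F, stable hACE2), 1500 cells/well, o/n 37C; cpd 23 nL pin, 1 h; MLV-PP w/ SARS-CoV-2-S (Wuhan-Hu-1, Δ19 C-term); 48 h 37C; Bright-Glo luminescence; normalized vs S-PP and bald PP.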
(qHTS replaces the single test concentration by a dilution series.)
As to `Oc1ccc(Cl)cc1Cc1ccccc1`, the activity change, negative = inhibition is -21.8%.
The same measure, in the same setting: then `COc1cccc2c1C(=O)c1c(O)c3c(c(O)c1C2=O)C[C@@](O)(C(=O)CO)C[C@@H]3O[C@H]1C[C@H](N)[C@H](O)[C@H](C)O1`, with -93.7%; and `COc1c(C)c2c(c(O)c1C/C=C(\C)CCC(=O)OCCN1CCOCC1)C(=O)OC2`, with -45.8%.
On to `CC(=O)Oc1ccccc1C(=O)Nc1ncc([N+](=O)[O-])s1`, for which the Potency was 5.62 µM (active) and inactive.
For `C[C@@H]1O[C@@H](O[C@H]2C[C@@H](O)[C@]3(CO)[C@H]4[C@H](O)C[C@]5(C)[C@@H](C6=CC(=O)OC6)CC[C@]5(O)[C@@H]4CC[C@]3(O)C2)[C@H](O)[C@H](O)[C@H]1O`, the activity change, negative = inhibition is -97.3% and -94.1%.
Same read-out and setting: then `CC[C@]1(O)C[C@H]2CN(CCc3c([nH]c4ccccc34)[C@@](C(=O)OC)(c3cc4c(cc3OC)N(C=O)[C@H]3[C@@](O)(C(=O)OC)[C@H](OC(C)=O)[C@]5(CC)C=CCN6CC[C@]43[C@@H]65)C2)C1`, with -77.7% and -70.4%; and `CC(C)(C)C(=O)OCOP(=O)(COCCn1cnc2c(N)ncnc21)OCOC(=O)C(C)(C)C`, with -90.1%.
On the same count and under the same terms, then `CN1CCC(=C2c3ccccc3C=Cc3ccccc32)CC1`, with -24.8%.
On the same count and under the same terms, then `C=C(C)[C@H]1Cc2c(ccc3c2O[C@@H]2COc4cc(OC)c(OC)cc4[C@@H]2C3=O)O1`, with -94.7%.
Regarding `C=C(CC)C(=O)c1ccc(OCC(=O)O)c(Cl)c1Cl`, the Potency was 17.8 µM (active).
On the same count and under the same terms, then `Cc1cn([C@H]2C[C@H](N=[N+]=[N-])[C@@H](CO)O2)c(=O)[nH]c1=O`, with 1 µM (active).
In the case of `CNC(=O)c1ccc(N2C(=S)N(c3ccc(C#N)c(C(F)(F)F)c3)C(=O)C23CCC3)cc1F`, the activity change, negative = inhibition was -17.3%.
On the same count and under the same terms, then `CC[C@]1(O)C[C@@H]2CN(CCc3c([nH]c4ccccc34)[C@@](C(=O)OC)(c3cc4c(cc3OC)N(C)[C@H]3[C@@](O)(C(=O)OC)[C@H](OC(C)=O)[C@]5(CC)C=CCN6CC[C@]43[C@@H]65)C2)C1`, with -82.9%; and `CC(=O)[C@]1(O)Cc2c(O)c3c(c(O)c2[C@@H](O[C@H]2C[C@H](N)[C@H](O)[C@H](C)O2)C1)C(=O)c1ccccc1C3=O`, with -91.2% and -93.3%.

The target in a further assay is Papain (Carica papaya) (UniProt P00784). The assay is described as follows: Primary qHTS assay for inhibitors of the protease papain (AID 1645873).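 Also: papain turnover of Z-FR-AMC read as the AMC fluorescence gain over 10 min; % is scaled to controls: 0 for no effect and ±100 for the full control effect.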 The settings on record: papain Z-FR-AMC cleavage, AMC fluorescence; series mostly up to 49.8 µM.
Papain (Carica papaya), sequence (P00784 whole entry, looked up): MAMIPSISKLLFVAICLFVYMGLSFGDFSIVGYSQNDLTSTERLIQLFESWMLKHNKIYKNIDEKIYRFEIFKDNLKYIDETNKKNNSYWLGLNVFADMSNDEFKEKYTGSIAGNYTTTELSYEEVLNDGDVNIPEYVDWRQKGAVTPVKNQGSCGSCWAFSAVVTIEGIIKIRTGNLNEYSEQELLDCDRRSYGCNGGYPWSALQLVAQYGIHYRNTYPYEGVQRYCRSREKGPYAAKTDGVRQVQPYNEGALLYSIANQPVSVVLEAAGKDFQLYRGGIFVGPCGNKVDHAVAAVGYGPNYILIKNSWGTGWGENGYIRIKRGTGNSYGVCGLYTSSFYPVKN
On to `c1ccc2c(c1)OCC(C1=NCCN1)O2` (stereo unspecified), for which the Potency entry was “inactive”.
The same measure, in the same setting: then `C[C@@H]1O[C@@H](O[C@H]2C[C@@H](O)[C@]3(CO)[C@H]4[C@H](O)C[C@]5(C)[C@@H](C6=CC(=O)OC6)CC[C@]5(O)[C@@H]4CC[C@]3(O)C2)[C@H](O)[C@H](O)[C@H]1O`, with “inactive”; and `C=C(C)[C@H]1Cc2c(ccc3c2O[C@@H]2COc4cc(OC)c(OC)cc4[C@@H]2C3=O)O1`, with “inactive”.
The same measure, in the same setting: then `CC(CCc1ccccc1)NC(C)C(O)c1ccc(O)cc1` (stereo unspecified), with “inactive”.

Test system in the next assay: not listed separately
The assay can be described thus: Primary qHTS for inhibitors of nuclear receptor binding SET domain protein 2 (NSD2) in an isogenic RCH-ACV NSD2 p.E1099K mutant (9B) (AID 1645876). Also: nearly all actives have a fitted effect of over 70% in size. Also: potency is read from the fitted curve at half-maximal effect. The settings on record: RCH-ACV NSD2 E1099K (9B) viability, CellTiter-Glo, 72 h; series mostly up to 44.9 µM.
Consider `c1ccc2c(c1)OCC(C1=NCCN1)O2` (stereo unspecified), for which the Potency was 9.44 µM (active).
Still for that read-out and setting: then `Oc1ccc(Cl)cc1Cc1ccccc1`, with 24.6 µM (active).
`C[C@H]1O[C@@H](O[C@H]2[C@@H](O)C[C@H](O[C@H]3[C@@H](O)C[C@H](O[C@H]4CC[C@@]5(C)[C@H](CC[C@@H]6[C@@H]5CC[C@]5(C)[C@@H](C7=CC(=O)OC7)CC[C@]65O)C4)O[C@@H]3C)O[C@@H]2C)C[C@H](O)[C@@H]1O`: the Potency is 16.8 nM (active) and 19.2 nM (active).
Still for that read-out and setting: then `CCC(=O)C(CC(C)N(C)C)(c1ccccc1)c1ccccc1` (stereo unspecified), with 34.7 µM (active); and `C[C@@H]1O[C@@H](O[C@H]2C[C@@H](O)[C@]3(CO)[C@H]4[C@H](O)C[C@]5(C)[C@@H](C6=CC(=O)OC6)CC[C@]5(O)[C@@H]4CC[C@]3(O)C2)[C@H](O)[C@H](O)[C@H]1O`, with 29.9 nM (active) and 50.2 nM (active) and 41.7 nM (active).
On the same count and under the same terms, then `Clc1ccc(CCC(Cn2ccnc2)Sc2c(Cl)cccc2Cl)cc1` (stereo unspecified), with 18.8 µM (active) and 18.6 µM (active); and `CO[C@]12CC[C@@]3(C[C@@H]1[C@](C)(O)C(C)(C)C)[C@@H]1Cc4ccc(O)c5c4[C@@]3(CCN1CC1CC1)[C@H]2O5`, with 6.05 µM (active); and `C=C(C)[C@H]1Cc2c(ccc3c2O[C@@H]2COc4cc(OC)c(OC)cc4[C@@H]2C3=O)O1`, with 0.188 µM (active).
In the case of `C=C1C[C@@H]2[C@H](CC[C@]3(C)C(=O)CC[C@@H]23)[C@@]2(C)C=CC(=O)C=C12`, the Potency was 16.8 µM (active) and 26.3 µM (active).
On the same count and under the same terms, then `CNC(=O)N1N=C(c2ccc(N)cc2)c2cc3c(cc2CC1C)OCO3` (stereo unspecified), with 3.65 µM (active).
`CC(CCc1ccccc1)NC(C)C(O)c1ccc(O)cc1` (stereo unspecified): the Potency result is “inactive”.
Same read-out and setting: then `Cc1sc2c(c1C)C(c1ccc(Cl)cc1)=N[C@@H](CC(=O)OC(C)(C)C)c1nnc(C)n1-2`, with 0.372 µM (active); and `Cn1cc(C2=C(c3cn(C4CCN(Cc5ccccn5)CC4)c4ccccc34)C(=O)NC2=O)c2ccccc21`, with “inactive and 16.4 µM (active)”.

Test system in another assay: not listed separately
The assay is described as follows: Primary qHTS for inhibitors of nuclear receptor binding SET domain protein 2 (NSD2) in an RCH-ACV wild type WT cells (2C) (AID 1645877). Also: nearly all actives have a fitted effect of over 70% in size. Also: potency is read from the fitted curve at half-maximal effect. The settings on record: RCH-ACV (leukaemia line) NSD2 WT (2C) viability, CellTiter-Glo, 72 h; series mostly up to 44.9 µM.
As for `c1ccc2c(c1)OCC(C1=NCCN1)O2` (stereo unspecified), the Potency was 7.5 µM (active).
On the same count and under the same terms, then `Oc1ccc(Cl)cc1Cc1ccccc1`, with 34.7 µM (active).
Consider `C[C@H]1O[C@@H](O[C@H]2[C@@H](O)C[C@H](O[C@H]3[C@@H](O)C[C@H](O[C@H]4CC[C@@]5(C)[C@H](CC[C@@H]6[C@@H]5CC[C@]5(C)[C@@H](C7=CC(=O)OC7)CC[C@]65O)C4)O[C@@H]3C)O[C@@H]2C)C[C@H](O)[C@@H]1O`, for which the Potency was 42.2 nM (active) and 85.8 nM (active).
Same read-out and setting: then `CCC(=O)C(CC(C)N(C)C)(c1ccccc1)c1ccccc1` (stereo unspecified), with 30.9 µM (active); and `C[C@@H]1O[C@@H](O[C@H]2C[C@@H](O)[C@]3(CO)[C@H]4[C@H](O)C[C@]5(C)[C@@H](C6=CC(=O)OC6)CC[C@]5(O)[C@@H]4CC[C@]3(O)C2)[C@H](O)[C@H](O)[C@H]1O`, with 37.6 nM (active) and 100 nM (active) and 66.1 nM (active).
Still for that read-out and setting: then `Clc1ccc(CCC(Cn2ccnc2)Sc2c(Cl)cccc2Cl)cc1` (stereo unspecified), with 11.9 µM (active) and 20.9 µM (active).
Still for that read-out and setting: then `CO[C@]12CC[C@@]3(C[C@@H]1[C@](C)(O)C(C)(C)C)[C@@H]1Cc4ccc(O)c5c4[C@@]3(CCN1CC1CC1)[C@H]2O5`, with 6.79 µM (active).
Consider `C=C(C)[C@H]1Cc2c(ccc3c2O[C@@H]2COc4cc(OC)c(OC)cc4[C@@H]2C3=O)O1`, for which the Potency was 0.15 µM (active).
Still for that read-out and setting: then `CC(=O)[C@H]1CC[C@H]2[C@@H]3CC[C@H]4C[C@H](O)CC[C@]4(C)[C@H]3C(=O)C[C@]12C`, with “inactive”.
On the same count and under the same terms, then `C=C1C[C@@H]2[C@H](CC[C@]3(C)C(=O)CC[C@@H]23)[C@@]2(C)C=CC(=O)C=C12`, with 11.9 µM (active) and 18.6 µM (active).
Turning to `CNC(=O)c1ccc(N2C(=S)N(c3ccc(C#N)c(C(F)(F)F)c3)C(=O)C23CCC3)cc1F`, the Potency was 16.6 µM (active).
On the same count and under the same terms, then `CNC(=O)N1N=C(c2ccc(N)cc2)c2cc3c(cc2CC1C)OCO3` (stereo unspecified), with 2.05 µM (active); and `CC(CCc1ccccc1)NC(C)C(O)c1ccc(O)cc1` (stereo unspecified), with “inactive”.
Same read-out and setting: then `Cc1sc2c(c1C)C(c1ccc(Cl)cc1)=N[C@@H](CC(=O)OC(C)(C)C)c1nnc(C)n1-2`, with 0.263 µM (active); and `Cn1cc(C2=C(c3cn(C4CCN(Cc5ccccn5)CC4)c4ccccc34)C(=O)NC2=O)c2ccccc21`, with “inactive”.

The values above are taken from PubChem BioAssay (NCATS).
